WRN inhibitor = blocks human WRN helicase; Q14191; WRN helicase unwinding, fluorescent forked duplex, kinetic; Potency, µM (highest dose often 114 µM), for the others: at the highest dose activity change, negative = inhibition, usual class: inhibitors; actives 0.46% (n = 360,000); further: on the % scale 0 is the no-effect control and ±100 the full control effect; nearly all actives have a fitted effect of over 55% in size
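Kinetic red-fluorescence monitoring (525/598 nm) tracks WRN helicase activity after 100 nM fluorophore-quencher forked duplex and 2 mM ATP are added to 20 nM enzyme pretreated 15 min at room temperature with compound.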
POLH inh = DNA polymerase eta (human) inhibition. Q9Y253. recombinant Pol eta, fluorescent DNA replication assay. Potency, µM (highest dose often 114 µM), for the others: at the top dose activity change, negative = inhibition, most hits filed as inhibitors. actives 1.2% (n = 390,000). AID 588591; further: on the % scale 0 is the no-effect control and ±100 the full control effect
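Fluorescent replication assay: 50 nM final substrate added after a 15 min room-temperature compound preincubation with 10 nM enzyme. Signal taken at 0 min and again at 10 min.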
POLB inh = inhibitors of human DNA polymerase beta; P06746; AID 485314; actives 1.3% (n = 340,000); Potency, µM (doses to about 114 µM), for the others: at the highest dose activity change, negative = inhibition, usual class: inhibitors; Pol beta primer extension/strand displacement, fluorescence kinetic; further: on the % scale 0 is the no-effect control and ±100 the full control effect
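Preincubation: enzyme (10 nM) with compound, 15 min, RT. Reaction: substrate added to 50 nM final. Reads: 0 and 10 min. Analysis: normalized, Hill fit.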
POLI inh = DNA polymerase iota (human) inhibition; actives 1% (n = 390,000); Potency, µM (doses to about 115 µM), for the others: top-dose activity, negative = inhibition, hits mostly inhibitors; Pol iota fluorescent replication assay, 10 min; AID 588590; Q9UNA4
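Pol iota at 10 nM preincubated 15 min with compounds at room temperature; reaction started with fluorescent substrate, 50 nM final. Fluorescence read kinetically at 0 and 10 min; buffer-only wells as negative control.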
POLK inh = blocks human DNA polymerase kappa activity; Q9UBT6; purified Pol kappa, fluorescent DNA synthesis assay, 10 min; Potency, µM (top dose mostly 107 µM), inactives show top-dose activity, negative = inhibition, actives largely listed as inhibitors; actives 0.53% (n = 400,000); further: on the % scale 0 is the no-effect control and ±100 the full control effect
Target sequence (Q9UBT6 whole entry, looked up): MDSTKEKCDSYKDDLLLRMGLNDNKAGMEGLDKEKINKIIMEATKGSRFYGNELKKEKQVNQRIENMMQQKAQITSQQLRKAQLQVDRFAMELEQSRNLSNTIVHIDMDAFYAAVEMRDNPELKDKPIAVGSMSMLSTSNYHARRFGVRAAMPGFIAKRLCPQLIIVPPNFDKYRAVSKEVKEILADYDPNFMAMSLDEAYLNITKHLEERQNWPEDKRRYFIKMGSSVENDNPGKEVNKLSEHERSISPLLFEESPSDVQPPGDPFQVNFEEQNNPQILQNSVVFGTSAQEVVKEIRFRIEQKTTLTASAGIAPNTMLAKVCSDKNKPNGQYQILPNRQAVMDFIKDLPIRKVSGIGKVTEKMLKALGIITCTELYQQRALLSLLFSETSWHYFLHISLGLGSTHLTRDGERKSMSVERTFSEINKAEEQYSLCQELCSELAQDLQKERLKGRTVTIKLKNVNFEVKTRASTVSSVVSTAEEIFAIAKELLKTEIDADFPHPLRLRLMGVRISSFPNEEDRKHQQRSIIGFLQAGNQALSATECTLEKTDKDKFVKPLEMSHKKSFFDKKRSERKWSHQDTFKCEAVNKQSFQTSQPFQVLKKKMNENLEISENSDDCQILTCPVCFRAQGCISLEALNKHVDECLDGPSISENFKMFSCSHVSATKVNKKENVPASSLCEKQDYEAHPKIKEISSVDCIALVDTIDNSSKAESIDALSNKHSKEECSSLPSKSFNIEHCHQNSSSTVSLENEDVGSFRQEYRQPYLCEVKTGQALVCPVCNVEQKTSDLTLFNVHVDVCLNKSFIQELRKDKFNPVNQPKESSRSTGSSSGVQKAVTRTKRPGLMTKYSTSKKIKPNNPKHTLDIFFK
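Activity was followed as the change in fluorescence between reads at 0 and 10 min after starting the reaction with 50 nM substrate. Beforehand, 10 nM polymerase had been preincubated with compound for 15 min at room temperature.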
FEN1 inhibitor = human FEN1 inhibition. Recombinant FEN1 flap cleavage, fluorescence, 15 min. AID 588795. actives 0.35% (n = 390,000). Potency, µM (titrated, usually from 114 µM), without a hit: at the highest dose activity change, negative = inhibition, usual class: inhibitors; further: on the % scale 0 is the no-effect control and ±100 the full control effect; nearly all actives have a fitted effect of over 65% in size
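With each library titrated from low to high concentration, compounds met 10 nM FEN1 for 15 min at room temperature before 50 nM substrate was added; readings at 0 and 15 min fed four-parameter Hill curve fits.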
* marks the source's active call; other numbers are inactive results; i = inactive; ? = inconclusive; . = no result given; [ ] = dose if it differs, or a comment. Hits are enriched below; roughly 2.4% of the tested compounds scored in any of these assays. The call rests on the fitted dose curve; in most records, active means well fitted curve in the direction sought with a large enough effect; inconclusive means small, poorly fitted or top-dose-only effect, or another doubt; inactive means no such curve, though single readings can be large; an effect the other way counts as inactive or inconclusive. Potency means the concentration at half of the fitted maximal effect.

SMILES	WRN inhibitor	POLH inh	POLB inh	POLI inh	POLK inh	FEN1 inhibitor
CCOc1cc(/C=C2\C(=O)N(c3ccc(C(N)=O)cc3)N=C2C)ccc1OC(=O)c1cccs1	?	50µM*	0%	?	-5%	-2%
Cc1c(C(=O)O)cnc2c([N+](=O)[O-])cnn12	79µM*	?	?	60%	-33%	-11%
COc1ccc(CCn2c3c(c(=O)[nH]c2=O)C(NC(=O)c2ccc(C(C)(C)C)cc2)(C(F)(F)F)C(=O)N3)cc1OC (stereo not given)	.	-8%	-2%	4%	-8%	11%
N#C/C(=C/c1cn(Cc2ccc(F)cc2)c2ccccc12)C(=O)Nc1cccc(Cl)c1	.	-17%	1%	56µM*	?	89µM*
COc1ccc(N2CCN(C(=O)NC3CCCCC3)CC2)cc1	0%	?	-2%	89µM*	-3%	-1%
Cc1ccc(NCc2ccccc2OCc2ccccc2F)cc1	-3%	6%	-1%	4%	-11%	-14%
O=C(O)CC(c1ccccc1)n1cccc1 (stereo not given)	8%	0%	6%	7%	2%	1%
Cc1ccc(NC(=O)C2CCN(S(=O)(=O)c3ccc4c(c3)NC(=O)C(C)S4)CC2)c(Cl)c1 (stereo not given)	-24%	-17%	?	16µM*	-14%	4%
C#CCOCCOCCOCCNc1nc(N2CCN(C(=O)[C@H](Cc3cc4ccccc4[nH]3)n3cc([C@@H](N)Cc4ccc(O)cc4)nn3)CC2)nc(N2CCN(C(=O)[C@H](Cc3cc4ccccc4[nH]3)n3cc([C@@H](N)CC(C)C)nn3)CC2)n1	-31%	6%	-3%	?	1%	?
O=C(O)CSc1ccccc1C(=O)O	-1%	4%	0%	16%	-5%	-13%
CCCc1ccc(C(=O)NNC(=O)c2ccc(Cl)cc2)cc1	-23%	?	32µM*	?	-28%	3%
Cc1cc(C)cc(OCCCC(=O)O)c1	-12%	-1%	-25%	12%	-5%	-1%
Cc1cccc(NC(=O)C(=O)NCCc2sc(-c3ccccc3)nc2C)c1C	.	-9%	11%	28%	-4%[60.1 µM]	3%
COc1cc(-c2cnc3c(NC(C)=O)cc(-c4ccc(N5CCN(C)CC5)cc4)cn23)cc(OC)c1OC	-5%	.	.	.	.	.
O=C(O)c1ccccc1N/N=C/C1=C(N2CCOCC2)C(=C\c2ccccc2)/CC1	?	45µM*	?	14µM*	?	-1%
CC(NC(=O)/C(=C/c1ccc(OC(F)F)cc1)c1ccccc1)c1ccccc1 (stereo not given)	6%	-18%	-21%	20%	-21%	-9%
Cc1ncc2c(c1O)COP(=O)(O)OC2	.	.	.	.	-11%[19.4 µM]	.
Brc1ccc(C2Nc3cccc4cccc(c34)N2)o1	-21%[57.1 µM]	-8%	7%	?	-5%	28µM*
CCC1CCCCN1C(=O)CSc1nc2ncccc2[nH]1 (stereo not given)	-3%[11.6 µM]	-12%	45%	?	25µM*	?
COc1ccc(S(=O)(=O)/N=C2/NC(=O)/C(=C/c3ccco3)S2)cc1	?	18µM*	32µM*	?	-10%	-8%
O=C(CSc1nc(O)cc(=O)n1-c1ccccc1)Nc1ccc2c3c(cccc13)CC2	?	-29%	35µM*	?	-17%	2%
Cc1cc(-c2ccc(N=Nc3c(S(=O)(=O)O)cc4cc(S(=O)(=O)O)cc(N)c4c3O)c(C)c2)ccc1N=Nc1c(S(=O)(=O)O)cc2cc(S(=O)(=O)O)cc(N)c2c1O	.	.	.	.	0.89µM*	.
CCc1ccc(NC(=S)/N=C(\N)Nc2nc(C)c3cc(CC)ccc3n2)cc1	0%	-7%	-12%	16%	-11%	-20%
Cc1cc(C)cc(NS(=O)(=O)c2ccc3[nH]cc(C(=O)N(C)Cc4ccccc4)c(=O)c3c2)c1	.	-8%	-23%	?	-7%	-20%
CC(=O)Nc1ccc(C(=O)CSc2nnc3cc(C)c4ccccc4n23)cc1	.	-25%	-18%	39%	-6%	-1%
SMILES	WRN inhibitor	POLH inh	POLB inh	POLI inh	POLK inh	FEN1 inhibitor
COc1cccc(NS(=O)(=O)c2cc(-c3cnc(C4CC4)o3)ccc2C)c1	.	-6%	-19%	-14%	-10%[60.1 µM]	-18%
CCC1=NN2C(=N)/C(=C\c3cccn3-c3ccc(OC)cc3)C(=O)N=C2S1	-3%	-19%	0%	?	-10%	-29%
CC1=CCC2C(=O)N(c3nc4ccccc4n3C)C(=O)C2C1 (stereo not given)	-14%	?	25µM*	?	-24%	2%
CN1C(C(=O)Nc2ccccn2)=C(O)c2sc(Cl)cc2S1(=O)=O	-4%	0%	?	79µM*	-10%	13%
O=C(O)c1ccc(OC2CSC2)cc1	-12%	20µM*	6%	?	-2%	-2%
Nn1c(SCC(=O)NC2CCCCC2)nnc1C1CC1	-5%	1%	0.32µM*	1%	-18%	-1%
Cc1cc[n+](C2CCCCC2)c2ccccc12	.	.	.	-2%	-12%	3%
O=C(O)c1ccc(CNc2ncnc3nc[nH]c23)cc1	.	.	.	8%	10%	19%
Cc1cccc(OCC(=O)Nc2ccc(O)c(-c3nc4ccccc4o3)c2)c1	.	.	.	?	-19%	-2%
Cc1ccccc1N1CC(C(=O)Nc2nnc(SCc3ccccn3)s2)CC1=O (stereo not given)	-8%	50µM*	79µM*	?	-27%	17%
CCOc1ccccc1C(=O)Oc1c(S(=O)(=O)c2ccc(C)cc2)c(C)nn1-c1ccccc1	.	-21%	9%	2%	-5%	-13%
N#C/C(=C\c1ccc(N2CCOCC2)c([N+](=O)[O-])c1)c1nc2ccccc2[nH]1	-34%	-12%	2%	22%	-19%	?
CCn1nc([N+](=O)[O-])c2c(-c3nc4ccccc4o3)c(N)n(CCCOC)c2c1=O	32µM*	?	?	160%	1%	-23%
CCC(C(=O)Nc1ccc(C(C)=O)cc1)n1cnc2nc3c(cc2c1=O)CCCC3 (stereo not given)	.	1%	23%	28%	-8%[60.1 µM]	-4%
Cc1ccc(S(=O)(=O)N(C(=O)c2ccco2)c2cc3sc(=O)oc3c3ccccc23)cc1	56µM*	-11%	6%	?	-15%	-35%
Cn1c(=O)c(C(=O)COC(=O)c2cc(-c3ccco3)nc3ccccc23)c(N)n(CC2CC2)c1=O	.	.	10µM*	.	.	.
N#CC(C#N)=C1C=CC=CN1/C(=C\c1ccccc1Cl)C(=O)c1ccccc1	50µM*	-6%	0%	-3%	-11%	-11%
Cc1ccc(S(=O)(=O)Nc2nc3n(n2)C(c2ccc(Cl)cc2)C=C(c2ccccc2)N3)cc1 (stereo not given)	.	89µM*	-1%	-7%	4%	-2%
CCCN1CNc2c(c(=O)[nH]c(=S)n2CCCc2ccccc2)C1	.	.	.	15%	9%	9%

Assay outcomes deposited in PubChem by National Center for Advancing Translational Sciences (NCATS).
